# Screening data as filed in PubChem.
# This is a sample that favours compounds with a hit; in the whole collection about 11% have one here.
# HPGD block: qHTS Assay for Inhibitors of HPGD (15-Hydroxyprostaglandin Dehydrogenase); 15-hydroxyprostaglandin dehydrogenase [NAD(+)] (Homo sapiens), P15428; purified HPGD, NADH fluorescence kinetic, PGE2 substrate; Potency, µM, for the others: at the highest dose activity change, negative = inhibition, usual class: inhibitors; 150,000 compounds, 4.3% hits; AID 894, 2007; active = well fitted inhibition curve with a large enough effect, not every such curve was filed as active; inconclusive = small, poorly fitted or top-dose-only effect, or another doubt; inactive = no such curve, though single readings can be large or run the other way; also: potency is read from the fitted curve at half-maximal effect; % is scaled to controls: 0 for no effect and ±100 for the full control effect
# Target sequence (P15428 whole entry, looked up): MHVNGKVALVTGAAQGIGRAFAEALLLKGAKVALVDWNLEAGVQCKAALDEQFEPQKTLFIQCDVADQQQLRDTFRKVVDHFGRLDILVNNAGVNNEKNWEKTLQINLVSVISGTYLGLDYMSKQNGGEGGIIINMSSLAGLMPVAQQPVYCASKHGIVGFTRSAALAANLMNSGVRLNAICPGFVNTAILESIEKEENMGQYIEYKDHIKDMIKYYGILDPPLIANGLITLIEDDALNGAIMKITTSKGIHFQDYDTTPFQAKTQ
#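 NADH formation kinetics: reaction with 30 uM PGE2 and 1 mM NAD+ (final), 20 nM enzyme, Tris-HCl pH 8 with Tween 20, after 15 min compound preincubation at room temperature. Fluorescence change, last versus first of five reads.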
# PNC assembly inh: High Content Assay for Compounds that inhibit the Assembly of the Perinucleolar Compartment. PC3M PTB-GFP, PNC prevalence imaging, 16 h; hits give low values. activity change (PNC), negative = inhibition, % at 10 µM. 140,000 compounds, 3.1% hits. AID 2417, 2010;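 active = readout at or below -70, meaning at least 70% loss of cells showing the perinucleolar compartment, a nuclear body marking cancer cells; inconclusive = readout between -30 and a set limit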;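 also: plate controls were DMSO wells for no effect and camptothecin positive control wells for full effect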
#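 PC3M cells stably expressing PTB-GFP, 750–1000 cells/well, treated 16 h at 37 °C with compound (23 nl of library stock), in duplicate. After paraformaldehyde fixation and Hoechst stain, imaged at 20x; PNC prevalence scored by image analysis.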
# GoLoco inh red: qHTS Assay for Inhibitors of RGS12 GoLoco Motif Activity (Red Fluorophore) | 230,000 compounds, 0.44% hits | Gai1:RGS12 GoLoco peptide FP, rhodamine, 10 min | Guanine nucleotide-binding protein G(i) subunit alpha-1 (Homo sapiens), P63096 | Potency, µM (highest dose often 61.6 µM), inactives show at the highest dose activity, negative = inhibition, usual class: inhibitors | AID 880, 2007; active = well fitted inhibition curve with a large enough effect, not every such curve was filed as active; inactive = no such curve, though single readings can be large or run the other way; also: potency is read from the fitted curve at half-maximal effect; % is scaled to controls: 0 for no effect and ±100 for the full control effect; nearly all actives have a fitted effect of over 30% in size
# ALDH1A1 inh: qHTS Assay for Inhibitors of Aldehyde Dehydrogenase 1 (ALDH1A1); Purified ALDH1A1, NADH fluorescence, propionaldehyde substrate; Aldehyde dehydrogenase 1A1 (Homo sapiens), P00352; 220,000 compounds, 7.3% hits; AID 1030, 2008; Potency, µM (titrated, usually from 75.3 µM), inactives show at the top dose activity, negative = inhibition, actives largely listed as inhibitors; active = well fitted inhibition curve with a large enough effect, not every such curve was filed as active; inconclusive = small, poorly fitted or top-dose-only effect, or another doubt; inactive = no such curve, though single readings can be large or run the other way;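 also: potency is read from the fitted curve at half-maximal effect; plate controls were no enzyme wells and a reference inhibitor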
# HTT ATP protect: qHTS Multiplex Assay to Identify Dual Action Probes in a Cell Model of Huntington: Cytoprotection (ATP); Potency, µM (titrated, usually from 56.4 µM), for inactives: cytoprotection (ATP increase), hits mostly activators; 230,000 compounds, 0.14% hits; PC12 HTT-Q103 induced, cytoprotection, ATP luminescence, 40 h; AID 1471, 2008; also: potency is read from the fitted curve at half-maximal effect; % of control where 0% means no effect; nearly all actives have a fitted effect of over 45% in size
#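 Cells were plated at 1500 per well in phenol red-free DMEM with 5% equine and 5% calf serum. Tebufenozide (100 nM final) and compounds were added, then ATPlite reagent, and luminescence was read.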
# HttQ103 aggreg: qHTS Multiplex Assay to Identify Dual Action Probes in a Cell Model of Huntington: Aggregate Formation (GFP); Potency, µM (top dose mostly 46.1 µM), inactives show top-dose activity change, negative = inhibition, most hits filed as inhibitors; 220,000 compounds, 1.1% hits; PC12 HttQ103-GFP aggregates, Acumen cytometry, 40 h; also: potency is read from the fitted curve at half-maximal effect; % is scaled to controls: 0 for no effect and ±100 for the full control effect; nearly all actives have a fitted effect of over 60% in size
#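 PC12 cells stably carrying ecdysone-inducible HTT exon 1 Q103–GFP were induced with tebufenozide (100 nM final) and treated with library compounds in titration. GFP aggregates in lysates were counted by laser scanning cytometry.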
# Numbers without * were called inactive; ? = inconclusive; / = no result given; ! = a repeat was not active; [ ] = another dose, or the depositor's remark. Unless noted, calls follow the shape of the dose curve; as a rule, active = well fitted curve in the direction sought with a large enough effect; inconclusive = small, poorly fitted or top-dose-only effect, or another doubt; inactive = no such curve, though single readings can be large; an effect the other way counts as inactive or inconclusive.
SMILES,HPGD block,PNC assembly inh,GoLoco inh red,ALDH1A1 inh,HTT ATP protect,HttQ103 aggreg
COc1ccc(CCNc2ccc(C)cc2)cc1,-8.9%,-24.7,-2.3%,-6.7%,-1.7%,23.3%
CCc1nnc(NC(=O)c2ccc(S(=O)(=O)N(CC(C)C)CC(C)C)cc2)o1,-8.7%,?,5.2%,7.5%,-19.5%[10 µM],11.8%
Cc1c(NC2=C(Cl)C(=O)N(c3ccccc3Cl)C2=O)c(=O)n(-c2ccccc2)n1C,-7.6%,16.6,-6.0%,35.5µM*,/,-8.7%
COc1ccc(N/C(C)=C2/C(=O)C(=O)N(CCO)C2c2ccc([N+](=O)[O-])cc2)cc1 (configuration not stated),-6.4%,?,-5.3%,11.2µM*,19.5%,3.2%
CCN1CCCC1CNCc1cccc(OC)c1OCc1ccc(F)cc1 (configuration not stated),-1.0%,19.3,4.1%,-0.4%,-9.1%[10 µM],-4.6%
COc1ccccc1/C=C/CN1CCN(c2ccccc2)CC1,-10.8%,-111.1*,-6.5%,-13.3%,-23.9%,6.6%
O=C(N/N=C/c1c[nH]c2ccccc12)c1cc(-c2ccc3ccccc3c2)n[nH]1,?,-112.6*,44.7%,16.4%,-67.0%[10 µM],-15.0%
Cc1ccc(NC(=O)COC(=O)Cc2csc(-c3cccc(F)c3)n2)cc1C,-15.9%,?,7.1%,11.2µM*,24.8%[10 µM],5.9%
Cc1cc(C(=O)COc2cccnc2[N+](=O)[O-])c(C)n1-c1ccccc1,-5.2%,?,12.6%,20µM*,-14.1%[10 µM],?
CC(=O)N1[C@H](Cc2ccccc2)C=C[C@]1(C)C(=O)NCc1ccc(C)o1,22.4µM*!,24.5,-21.0%,7.6%,-3.0%,3.7%
CSc1ccc(S(=O)(=O)Nc2ccc3c4c(cccc24)CC3)cc1,-13.3%,31.9,4.4%,?,-25.7%,?
NC1=C2NC=N[C@@H]2N(C/C=C\c2ccccc2)C=N1,-7.6%,/,1.6%[14.2 µM],-13.0%[13.5 µM],-9.5%[10 µM],/
O=C1c2ccccc2C(=O)N1CCSc1ncn[nH]1,-11.1%,10.7,-11.6%,7.6%,8.2%[1.9 µM],7.6%
COc1cc2c(cc1O)CCN[C@@]21CS[C@H]2c3c(OC(C)=O)c(C)c4c(c3C(COC1=O)N1C2C2c3c(cc(C)c(OC)c3O)CC([C@@H]1O)N2C)OCO4 (some centres not stated),/,/,/,/,-29.5%,0.0025µM*
O=C(N/N=C/C=C/c1ccccc1[N+](=O)[O-])c1cc(-c2cccnc2)nc2ccccc12,-5.2%,-83.5*,-2.3%,14.1µM*,16.4%[10 µM],-13.1%
O=C(CCCSc1nnc(Nc2ccccc2F)s1)N1CCOCC1,/,/,6.1%,?,-40.8%[10 µM],-8.1%
Cc1cc(C(=O)CN2C(=O)CCC2=O)c(C)n1Cc1ccccc1,-9.8%,-1.5,16.4%,7.08µM*,-19.7%,12.3%
COc1cc(CCC(=O)OCC(=O)Nc2cccc(S(=O)(=O)N(C)C)c2)cc(OC)c1OC,-2.0%,?,6.8%,-8.7%,/,28.9%
O=C1CC(NNc2ccccc2)C(=O)N1c1ccccc1 (configuration not stated),-9.7%,12.0,5.0%,17.8µM*,2.0%[10 µM],34.5%
CCCCC[C@H](O)/C=C/C=C\C/C=C\CCCCCCC(=O)O,-4.6%,/,-5.3%,0.6%,-39.0%,/
CCCCc1nc2c(c3c1CC(C)OC3)CN(CCOc1ccccc1)CC2 (configuration not stated),/,/,/,-2.1%[13.5 µM],-10.8%[10 µM],/
C#CCNC(=O)C1=C[C@@H](c2ccccc2)C[C@@H](OCc2ccc(CO)cc2)O1,/,/,5.1%,-2.2%,5.1%[10 µM],-5.3%[9.22 µM]
